PubChem BioAssay (NCI)
“And” between values parts separate entries of the source, which are not always exact repeats. Identical values can stand only once. This is part of a sample that, as a whole, favours compounds with a hit. Of some 83,000 tested, about 20% had one in any assay.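 Compound tested at a single concentration for 48 hours in 96-well plates; a percent growth value below 10 was scored as active.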 A number with no mark means an inactive call. The source made the active and inactive calls.

System: MDA-MB-468 breast
Assay: NCI-60 one-dose screen, 48 h (100 = growth as untreated, 0 = no growth, -100 = all killed)
Conditions: 10 µM unless noted

Row | SMILES | growth
1 | O=C(Nc1ccc(Br)cc1)Nc1nc2ccc([N+](=O)[O-])cc2s1 | -29% (active)
2 | CCCCCCN(CCCCCC)C(=N)c1ccnc2ccccc12 | 12.5%
3 | CCCCCCCCCc1cc(CN2CCCCC2)c(O)c(CN2CCCCC2)c1 | 40.4%
4 | C=CCSc1nc2ccccc2cc1/C=N/O | 82%
5 | c1ccc(Nc2ncc3c(n2)-c2cccn2CC3)cc1 | 4.29% (active)
6 | CC1=C(C)C(=O)C(Nc2cccc(C(F)(F)F)c2)=C(Cl)C1=O | -65.6% (active)
7 | CCn1c2ccccc2c2cc(C(O)c3cccc4ncccc34)ccc21 (stereo not given) | 14.2%
8 | CCCCCCc1nc2c(c(C)nn2-c2ccccc2)c2c1CCCCC2 | 127%
9 | CC1(C)Cc2c(sc3ncn4nc(-c5ccc(O)cc5)nc4c23)CO1 | 61.4%
10 | CC1=C(O)C(=O)CC1 | 104%
11 | CCN(CC)CCNC(=O)C(F)(F)C(F)(F)C(F)(F)F | 105%
12 | CC(C)n1nc(-c2ccc3oc(N)nc3c2)c2c(N)ncnc21 | -34.1% (active)
13 | O=C1c2ccccc2C(=O)c2c(NCCN=Cc3ccccc3O)cccc21 | 43.8%
14 | [Cl][Ru].c1ccc(-c2cc(-c3ccccn3)nc(-c3ccccn3)c2)cc1.c1ccc(-c2ccnc3c2ccc2c(-c4ccccc4)ccnc23)cc1 | -66.3% (active)
15 | O=C(/C=C/c1cc(-c2ccc3c(c2)OCO3)n[nH]1)c1ccc2c(c1)OCO2 | 77.2%
16 | COc1ccc(-c2cnc(N)nc2-c2ccc(OC)cc2O)cc1 | 92.5%
17 | CC(=O)Nc1ccc(NC(=O)Nc2cccc(-c3nc(-c4ccc(NC(=O)c5cccs5)cc4Cl)no3)c2)cc1C(F)(F)F | -77.7% (active)
18 | O=S(=O)(O)c1ccc(N=NSc2ccc3ccccc3c2)cc1 | 108%
19 | COc1ccc(C(=O)Nc2ncc(Cc3cccc(Cl)c3)s2)cc1OC | -1.51% (active)
20 | CC(Br)C(Br)c1cc2c(cc1Br)OCO2 (stereo not given) | 96.8%

Row | SMILES | growth
21 | CN(C)CCCC1(c2ccc(F)cc2)OCc2cc(-c3cc4ccccc4s3)ccc21 (stereo not given) | -8.95% (active)
22 | COc1cccc(/C=C2\C=C(c3ccccc3)N(Cc3ccccc3)C2=O)c1 | 45.3%
23 | CC1(CO)CCCC1NCCNC1CCCC1(C)CO (stereo not given) | 104% and 95.5%
24 | c1ccc(C2=NN[C@H](c3cn(-c4ccccc4)nc3-c3ccccc3)C2)cc1 | 28.2%
25 | COc1ccc(-c2nc3cc(Cl)c(Cl)cc3n2CC(=O)N=Nc2c(O)[nH]c3ccc(OC)cc23)cc1 | 42.4%
26 | O=C1[C@H]2Cc3c([nH]c4ccccc34)[C@@H](c3ccc(Cl)cc3)N2C(=O)CN1C1CCN(Cc2ccccc2)CC1 | 27.3%
27 | NC1C2CCC1CN(c1cnc(C(=O)Nc3cc(F)cc4cccnc34)cn1)C2 (stereo not given) | -4.02% (active)
28 | COc1cc(/C=C2\COc3ccc(O)cc3C2=O)cc(OC)c1 | 54.1%
29 | O=C(Nc1cccc(Cl)c1)Nc1cc2ncncc2cc1OCc1cccc(F)c1 | -2.43% (active)
30 | O=C(c1ccccc1)C(Nc1ccccc1)c1ccccc1 (stereo not given) | 88.7%
31 | C[C@H](C(=O)N[C@@H](Cc1ccc(-c2ccccc2)cc1)C(=O)NC1CC(C)(C)N(C)C(C)(C)C1)c1ccc(-c2ccccc2)c(F)c1 | -86.5% (active)
32 | CCOC(=O)NC(N)=O | 105% and 98.7%
33 | C=C1C(=O)O[C@H]2[C@H]1CC/C(COC(=O)NCc1c[nH]c3ccc(Br)cc13)=C\CC[C@@]1(C)O[C@@H]21 | -58% (active)
34 | CCN(CC)c1ccc(N=C2C=CC(=O)C=C2NC(C)=O)cc1 | 98.7%
35 | O=C(CSc1nnc(-c2cc(-c3ccccc3)nc3ccccc23)o1)c1ccc(Br)cc1 | 103%
36 | O=C(NCc1ccc(F)cc1)C1CN(c2ccc(Cl)cc2)N(c2ccc(Cl)cc2)C1=O (stereo not given) | 43.1%
37 | CCOC(=O)Cn1c(C)c(/C=N/NC(=O)c2cc3c(ccc4ccccc43)o2)c2ccccc21 | 16.1%
38 | C#CC[C@@H]1C[C@]2(C)[C@H]3CC[C@@H]4[C@H]5C(C(=C)C)CC[C@]5(C(=O)NCCCCN)CC[C@@]4(C)[C@]3(C)CC[C@H]2C(C)(C)[C@H]1OC(C)=O (stereo not given in full) | -53.7% (active)
39 | COc1cc(-c2nn(-c3ccc(Br)cc3)cc2C(=O)O)ccc1O | 103%
40 | O=C1/C(=C/c2ccccc2)CN(C(=O)c2cccnc2)C/C1=C\c1ccccc1 | -49.2% (active)
